BAZ2B inh = blocks human BAZ2B; AlphaScreen BAZ2B-H3K14Ac peptide displacement; 360,000 compounds, 4.4% hits; Q9UIF8; AID 504333; Potency, µM (titrated, usually from 114 µM), for the others: top-dose activity change, negative = inhibition, actives largely listed as inhibitors; note: potency is the fitted concentration of half-maximal effect; % is set by controls: 0 for no effect and ±100 for the full control effect; nearly all actives have a fitted effect of over 60% in size
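Inhibition is scored as reduced AlphaScreen emission. The BAZ2B/b-H3(5-23)K14Ac complex (50 nM each) in PBS pH 7.4, 0.01% Tween-20 meets compound (up to 110 uM) for 30 min at RT before bead addition.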
L3MBTL1 inh = L3MBTL1 (human) inhibition | AID 485360 | Potency, µM (doses to about 57.1 µM), without a hit: at the highest dose activity, negative = inhibition, most hits filed as inhibitors | AlphaScreen L3MBTL1–H3K9me1 peptide binding | 230,000 compounds, 0.66% hits; note: potency is the fitted concentration of half-maximal effect; % is set by controls: 0 for no effect and ±100 for the full control effect; nearly all actives have a fitted effect of over 60% in size
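Displacement of a biotinylated histone H3(1-15) peptide monomethylated at Lys9 (75 nM) from L3MBTL1 (50 nM) was measured by AlphaScreen after a 30 min room-temperature compound incubation; cefsulodin titration served as intraplate control.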
JMJD2A Tudor inh = inhibitors of human JMJD2A Tudor domain; O75164; AlphaScreen JMJD2A-Tudor / H3K4me3 peptide binding; Potency, µM (titrated, usually from 114 µM), without a hit: at the highest dose activity change, negative = inhibition, most hits filed as inhibitors; 390,000 compounds, 4.4% hits; AID 504339; note: potency is the fitted concentration of half-maximal effect; % is set by controls: 0 for no effect and ±100 for the full control effect; nearly all actives have a fitted effect of over 50% in size
G9a block = blocks human histone lysine methyltransferase G9a. Potency, µM (series often up to 102 µM), for inactives: at the highest dose activity, negative = inhibition, most hits filed as inhibitors. G9a H3K9 monomethylation, AlphaScreen, 2 h. Q96KQ7. 350,000 compounds, 8.8% hits. AID 504332; note: potency is the fitted concentration of half-maximal effect; % is set by controls: 0 for no effect and ±100 for the full control effect; nearly all actives have a fitted effect of over 75% in size
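G9a (20 nM) was preincubated 15 min with compound, then reacted 2 h at room temperature with 500 nM biotin-H3K9 peptide and 20 µM SAM. Monomethyl-H3K9 detected by AlphaScreen using anti-H3K9me1 antibody.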
PI5P4K alpha inh = PI5P4K alpha (human) kinase inhibition; P48426; PI5P4Kalpha enzyme, ADP-Glo luminescence, 60 min; hits give low values; max response, %; 330,000 compounds, 1.2% hits; AID 652105; active = max response of -50% or lower; inconclusive = between -30% and -50%; inactive = -30% or higher; note: value at the top dose of about 77 µM; % is set by controls: 0 for no effect and ±100 for the full control effect
Target sequence (P48426 whole entry, looked up): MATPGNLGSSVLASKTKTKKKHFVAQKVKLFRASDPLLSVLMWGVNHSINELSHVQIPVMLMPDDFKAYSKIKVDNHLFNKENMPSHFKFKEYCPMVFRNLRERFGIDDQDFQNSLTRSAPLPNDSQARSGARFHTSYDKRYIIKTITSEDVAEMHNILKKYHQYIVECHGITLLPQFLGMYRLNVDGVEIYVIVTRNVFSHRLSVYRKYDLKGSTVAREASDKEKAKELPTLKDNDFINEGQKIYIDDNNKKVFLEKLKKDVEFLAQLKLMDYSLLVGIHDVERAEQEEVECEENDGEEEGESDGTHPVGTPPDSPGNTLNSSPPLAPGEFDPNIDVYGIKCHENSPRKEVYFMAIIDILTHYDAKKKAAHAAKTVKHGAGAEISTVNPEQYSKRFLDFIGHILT
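PI5P4Kalpha ADP-Glo assay; 5 microM ATP final; 60 min RT reaction; HEPES pH 7.4/EGTA/CHAPS, 5% DMSO; controls lacking substrate or enzyme; luminescent end-point.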
HP1b binding inh = inhibitors of HP1-beta chromodomain binding to methylated histone tails; AlphaScreen HP1-beta / biotin-H3K9me3 peptide binding; Potency, µM (top dose mostly 114 µM), for the others: at the top dose activity change, negative = inhibition, most hits filed as inhibitors; 390,000 compounds, 0.56% hits; note: potency is the fitted concentration of half-maximal effect; nearly all actives have a fitted effect of over 70% in size
Target sequence (P83916 whole entry, looked up): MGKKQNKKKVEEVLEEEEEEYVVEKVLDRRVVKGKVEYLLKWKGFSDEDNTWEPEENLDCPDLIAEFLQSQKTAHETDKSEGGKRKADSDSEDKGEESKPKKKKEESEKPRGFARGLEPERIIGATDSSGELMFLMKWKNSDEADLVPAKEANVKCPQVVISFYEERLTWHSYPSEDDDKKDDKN
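Compound inhibition of the preformed complex between 50 nM HP1-beta and 50 nM biotinylated H3K9me3 peptide was read by AlphaScreen. Buffer was PBS pH 7.4 with 0.01% Tween-20. Incubations ran 30 min at room temperature, with 10 ug/mL donor/acceptor beads.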
* marks the source's active call; other numbers are inactive results; ? = inconclusive; · = no result shown; ! = not active in a repeat; [ ] = dose if it differs, or a comment. The list is not random: actives were taken first. Their share in the collection is about 11%. Unless noted, calls come from the whole dose curve; as a rule, active = well fitted inhibition curve with a large enough effect; inconclusive = small, poorly fitted or top-dose-only effect; inactive = no such curve, though single readings can be large or run the other way.

SMILES	BAZ2B inh	L3MBTL1 inh	JMJD2A Tudor inh	G9a block	PI5P4K alpha inh	HP1b binding inh
CCN1CCc2c(sc(NC(=S)NC(=O)c3ccc(Cl)cc3)c2C(N)=O)C1	-27%	-17%	?	32µM*	-28	-27%
O=S(=O)(c1cccc(C(F)(F)F)c1)N1CCN(c2nc(-c3cccs3)nc3cc(Cl)ccc23)CC1	·	·	-21%	·	·	38%
O=C(O)c1cc(-c2ccccc2)nn1Cc1ccccc1	·	·	-12%	-20%[59 µM]	·	44%
Cc1cc(N(CCO)CCO)ccc1N=Nc1cc(F)ccc1F	22µM*	?	22µM*	14µM*	21	?
Cc1ccc(Cl)cc1NC(=O)CCCn1c(=O)c2cccn2c2ccccc21	-15%	·	-29%	?	·	23%
NS(=O)(=O)c1ccc(NCc2ccccc2OCc2ccc(F)cc2)cc1	56µM*	1%	-28%	?	-2	7%
CN1CCc2c(sc(NC(=O)Cc3ccccc3)c2C#N)C1	-10%	?	-17%	45µM*	-8	4%
O=Cc1cccn1-c1cccc([N+](=O)[O-])c1	0%	-3%	-23%	·	?	?
N#CC(c1ccccc1)N(CCCCl)C(=O)c1ccccc1 (configuration not stated)	5%	6%	3%	45µM*	1	63%
COc1ccc(Nc2nc(OC)nc(OC)n2)cc1	0%	3%	-10%	25%	-1	29%
COc1ccc(OC)c(C(c2nnnn2C2CCCC2)N2CCc3ccccc3C2)c1 (configuration not stated)	?	·	-27%	?	16	11%
NC(=O)[C@@H]1CCOc2c(I)cc([N+](=O)[O-])cc2C(=O)N[C@@H](CO)C(=O)NCC(=O)N1	-8%	4%	-17%	45µM*	-9	40%
COc1cccc(C(=O)NCC(=O)N/N=C/c2c(C)[nH]c3ccccc23)c1	-19%	·	?	41%	-2	-4%
CN(C)c1ncnc2ccc(-c3cccc(C#N)c3)cc12	·	·	·	-8%[0.501 µM]	·	·
CCc1nn2c(=O)cc(COC(=O)CNC(=O)COc3ccc(C)cc3)nc2s1	-11%	·	0%	11%[59 µM]	·	10%
COCCN(CCOC)S(=O)(=O)c1ccc(C(=O)Nc2nnc(C3CC3)o2)cc1	32µM*	-15%	10µM*	10%[12.7 µM]	1	26%
O=C(O)C1(Nc2ccccc2Cl)CCCC1	·	·	0%	·	-6	23%
C=C(C)C(=O)Nc1ccc(OC(F)(F)C(F)F)c(NC(=O)C(=C)C)c1	45µM*	?	79µM*	·	7	56µM*
O=C(c1cnn(-c2cccc(F)c2)c1-n1cccc1)N1CCN(c2ccccc2F)CC1	-17%	·	-19%	-5%[59 µM]	·	29%
CCOC(=O)c1ccc(NC(=O)c2c(C)nn(-c3ccc(F)cc3)c2-n2cccc2)cc1	-1%	·	9%	9%[59 µM]	·	41%
CCOc1ccc(N2C(=O)N(Cc3c(F)cccc3Cl)c3ccccc3S2(=O)=O)cc1	-10%	·	-15%	-11%[59 µM]	·	21%
C[C@H]([C@H](C)N1CC(=O)NC(=O)C1)N1CC(=O)NC(=O)C1	·	·	·	2.2µM*	·	·
COc1ccc(-c2nc(CCl)cs2)cc1OC	-25%	·	?	20µM*	-24	35%
O=C(NNC(=S)NC(=O)c1ccccc1[N+](=O)[O-])c1ccccc1[N+](=O)[O-]	-5%	·	-8%	?	·	4%
CC(C)=NOCc1ccc(-c2cn([C@@H]3COC[C@H]3O)nn2)cc1	-4%	0%	·	40µM*	·	·
SMILES	BAZ2B inh	L3MBTL1 inh	JMJD2A Tudor inh	G9a block	PI5P4K alpha inh	HP1b binding inh
COc1ccc(C2=C(C)C(=NCCCN3CCN(c4cc(C)ccc4C)CC3)NS2(=O)=O)cc1	-10%	·	-15%	-32%[59 µM]	·	13%
CC(C)Sc1nc2ccccc2c(=O)[nH]1	3%	·	21%	6%	0	39%
CSS(=O)(=O)c1cccc2cccnc12	14µM*	-8%	3.2µM*	0.28µM*	-91*	3%
Cc1oc(-c2ccc(C(=O)NCc3cccc(F)c3)cc2)nc1COc1ccccc1	-1%	·	3%	-1%[59 µM]	·	49%
Cc1ccccc1NS(=O)(=O)c1nnc(NC(=O)c2ccccc2C)s1	28µM*!	·	?	-39%[59 µM]	4	25%
C[n+]1cc2c3c(ccc2c2ccc4cc5c(cc4c21)OCO5)OCO3	·	·	89µM*	1.9µM*	·	-18%
Cc1ccc(S(=O)(=O)N2CCN(C(=O)CCN3C(=O)c4ccccc4C3=O)CC2)cc1C	-8%	-3%	-6%	79µM*	-2	10%
Cc1ccc(C(=O)CSc2cc(C)nc(SCC(=O)c3ccccc3)n2)cc1	-4%	·	22%	33%[12.7 µM]	-5	56%
Cc1cc(C)n2c(Nc3ccccc3C)c(-c3cccs3)nc2n1	-26%	·	-11%	-1%[59 µM]	·	15%
COc1cccc(C(=O)NC(=S)NCc2ccco2)c1	-35%	-6%	-13%[57.1 µM]	?	6	13%
Cn1c(CN2CCCC2)c(C#N)c2ccccc21	-9%	-4%	-11%	?	1	59%
O=C(NNc1c2ccccc2nc2ccccc12)c1ccccc1Cl	-33%	-2%	-3%	26%	1	28%
CCOc1cc2c3c(c1)C(C)=CC(C)(C)N3C(=O)C2=O	?	-4%	-27%	?	-4	?
COc1cc(-c2nc3ccccn3c2N)ccc1O	-31%	5%	-19%	50µM*	8	13%
CCN1CCN(C(=O)NCc2ccccc2)CC1	-3%	·	1.6µM*	22µM*	12	?

From PubChem BioAssay
